The list is not random: actives were taken first. Their share in the collection is about 2.6%.
Cruzain inh noDet – blocks cruzain activity in detergent-free assay; Potency, µM, inactives show max response, negative = inhibition, usual class: inhibitors; purified cruzain, Z-FR-AMC fluorescence, no detergent; P25779; hit rate 2.3% among 200,000;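 further: plate controls were enzyme without inhibitor for no effect and buffer without enzyme for full effect; nearly all actives have a fitted effect of over 40% in size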
Target sequence (P25779 123-467 limits assumed): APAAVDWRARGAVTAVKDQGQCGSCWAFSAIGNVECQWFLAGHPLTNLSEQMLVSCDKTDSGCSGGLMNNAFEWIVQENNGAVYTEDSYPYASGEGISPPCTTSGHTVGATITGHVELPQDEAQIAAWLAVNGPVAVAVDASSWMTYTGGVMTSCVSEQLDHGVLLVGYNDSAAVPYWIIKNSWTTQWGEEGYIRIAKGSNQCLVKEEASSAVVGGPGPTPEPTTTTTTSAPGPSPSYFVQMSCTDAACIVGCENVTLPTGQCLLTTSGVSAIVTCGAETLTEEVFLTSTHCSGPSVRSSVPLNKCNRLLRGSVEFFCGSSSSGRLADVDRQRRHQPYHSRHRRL
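Detergent-free condition (0.00005% Triton X-100) in acetate buffer pH 5.5 with DTT. 1.5 nM enzyme and compound were pre-mixed 15 min, then 2 uM Z-FR-AMC substrate added; reaction progress from fluorescence change between first and third reads (60 s).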
Cruzain Triton – inhibitors of Trypanosoma cruzi cruzain with detergent; P25779; purified cruzain, Z-FR-AMC fluorescence, 0.01% Triton; Potency, µM, inactives show max response, negative = inhibition, most hits filed as inhibitors; hit rate 0.43% among 200,000;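 further: plate controls were neutral wells for no effect and buffer without enzyme for full effect; nearly all actives have a fitted effect of over 40% in size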
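Enzyme 1.5 nM, Z-FR-AMC 2 uM, NaOAc 100 mM pH 5.5, DTT 5 mM, Triton X-100 0.01%; 15 min RT compound preincubation; kinetic ex360/em450, 60 s delta.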
* = called active by the depositor; ? = inconclusive. The call rests on the fitted dose curve; in most records, active means well fitted curve in the direction sought with a large enough effect; inconclusive means small, poorly fitted or top-dose-only effect, or another doubt; inactive means no such curve, though single readings can be large; an effect the other way counts as inactive or inconclusive. Potency means the concentration at half of the fitted maximal effect.

SMILES	Cruzain inh noDet	Cruzain Triton
CNC(=O)COc1ccccc1C(=O)Nc1ccc2c(c1)oc1ccccc12	-22%	-6%
CC(C)(C)c1ccc(CN2N=Nc3ccccc3S2(=O)=O)cc1	?	-12%
CC(C)c1ccc(S(=O)(=O)/N=C2/C=C(Sc3ncn[nH]3)C(=O)c3ccccc32)cc1	13µM*	-14%
COCC(=O)N1CCC2(CCCN(C(=O)Nc3ccccc3)C2)CC1	5%	0%
O=C(Nc1ccc2c(c1)OCO2)c1ccc(Br)o1	-22%	1%
Cc1ccn2c(Nc3ccccc3)c(-c3c[nH]c4ccccc34)nc2c1	13µM*	-17%
Clc1ccccc1-c1nnc2sc(-c3ccc4c(c3)OCO4)nn12	?	-3%
O=C(NCCc1nc2ccccc2[nH]1)Nc1ccccc1	-3%	3%
O=C(C[n+]1ccc2ccccc2c1)c1ccc2ccc3ccccc3c2c1	3.2µM*	-3%
CCN(CC)CC(=O)Nc1nc(-c2ccc(Cl)cc2)cs1	-10%	-6%
COc1cc([C@H]2[C@@H]3CCCC[C@]3(O)CCN2CC(=O)Nc2ccc(C)cc2)ccc1O	0%	6%
CCOC(=O)c1c(-c2ccccc2)oc2ccc(NS(=O)(=O)c3ccc(C)cc3C)cc12	16µM*	-1%
COc1ccc(C(=O)NC(=S)Nc2ccccc2N2CCOCC2)cc1Br	?	-7%
O=C(CCn1nc(-c2ccc(Cl)cc2)ccc1=O)N1CCN(c2ccccn2)CC1	19%	0%
Cc1cc(=O)oc2c(CN(CC(C)C)CC(C)C)c(O)ccc12	?	25µM*
O=C(/C=C/c1ccco1)Nc1ccc(Oc2ccc(Cl)cc2)cc1	-7%	-3%
FC(F)(F)c1nnc2sc(-c3ccccn3)nn12	-1%	5%
O=C(c1ccco1)[C@@H]1[C@@H]2C(=O)N(c3ccc(F)cc3)C(=O)[C@@H]2[C@H]2C=Cc3ccccc3N21	25µM*	-6%
COCCNC(=S)N/N=C(\C)c1ccc(C)c([N+](=O)[O-])c1	5%	-20%
CC(C)(C)n1ncc2c(=O)n(CC(=O)NCc3ccco3)cnc21	3%	0%
COC(=O)c1sc(-c2ccccc2)cc1NC(=O)c1ccc(F)cc1	10µM*	-3%
CCOc1ccc(CNCc2c(C(=O)O)n(Cc3ccc(C)cc3)c3cc(C)ccc23)cc1	-9%	-13%
CC(=O)Nc1cccc(NC(=O)CSc2ccc(C(F)(F)F)cc2[N+](=O)[O-])c1	1%	-1%
C=CCNc1oc(/C=C/c2ccccc2)nc1C#N	?	32µM*
Nc1sc2c(c1C(=O)c1ccccc1)CCCC2	-24%	-8%
SMILES	Cruzain inh noDet	Cruzain Triton
CN(C)C(=O)c1nc2ccccc2s1	0%	-1%
CC(NC(=O)Oc1ccccc1)C(c1cccs1)N1CCOCC1 (stereo not given)	9%	0%
Cc1ccc(NC(=O)Cn2c(-c3nonc3N)nc3ccccc32)cc1C	4µM*	7.1µM*
COc1ccc(Oc2coc3cc(OC(=O)c4cccs4)ccc3c2=O)cc1	-27%	-1%
O=C(Nc1ccc(N2CCCCC2)c(Cl)c1)c1ccc(N2CCOCC2)c([N+](=O)[O-])c1	-1%	-3%
Cc1nc2ccc(S(=O)(=O)NC(C(=O)N3CCn4c3nc3ccccc34)C(C)C)cc2s1 (stereo not given)	-18%	-1%
CCS(=O)(=O)N1Cc2ccccc2CC1C(=O)Nc1nc2c(C)cccc2s1 (stereo not given)	25µM*	-12%
C(=N\Nc1nc2ccccc2[nH]1)/c1c[nH]c2ccccc12	16µM*	?
CCOc1ccc(-c2nnc(SCC(=O)NCc3ccc(Cl)cc3)o2)cc1	20µM*	25µM*
CC(=O)N(Cc1cccnc1)c1nc2ccc(F)cc2s1	-3%	-2%
Cc1ccc(-c2cc(N)n3nc(-c4ccc(C)cc4)cc3n2)cc1	?	-1%
O[N+]1=CC=CCC1=S.On1ccccc1=S.[Zn]	2.5µM*	3.2µM*
CC(C)(C)NC(=O)C(Cc1ccccc1)NS(=O)(=O)c1cccc2nsnc12 (stereo not given)	4%	2%
COc1ccc(S(=O)(=O)c2c(Nc3cccc(C)c3C)sc(C(=O)c3ccccc3)c2N)cc1	6.3µM*	-3%
Cc1ccccc1OCc1nnc(SCC(=O)Nc2ccc3nc(SCC(=O)Nc4ccccc4)sc3c2)n1C	25µM*	0%
COCCCN(C(C)=O)c1nc(-c2ccccc2)cs1	10%	-3%

Source: PubChem BioAssay (National Center for Advancing Translational Sciences (NCATS))
